Assay results as given in ChEMBL document CHEMBL3433997, “St. Jude Leishmania screening dataset” (2016).
Several values for one entry are separate records, joined by “and”; a condition that tells them apart may be missing. Identical values can stand only once.

Columns and labels:
Type in all cases: functional
[1] = target: Solute carrier family 2, facilitated glucose transporter member 1 (Homo sapiens) (UniProt P11166); assay: ST_JUDE_LEISH: Cytotoxicity at 2uM final concentration against transgenic Leishmania Mexicana promastigotes LmGLUT1 that are glucose transport deficient and complemented with the human glucose transporter GLUT1. Activity is measured by DNA content using SYBR green in vitro
[2] = target: Hexose transporter 1 (Plasmodium falciparum) (UniProt O97467); assay: ST_JUDE_LEISH: Cytotoxicity at 2uM final concentration against transgenic Leishmania Mexicana promastigotes LmPfHT that are glucose transport deficient and complemented with the Plasmodium falciparum hexose transporter. Activity is measured by DNA content using SYBR green in vitro
[3] = target: Glucose transporter (Leishmania mexicana) (UniProt O61059); assay: ST_JUDE_LEISH: Cytotoxicity at 2uM final concentration against transgenic Leishmania Mexicana promastigotes LmGT2 that are glucose transport deficient and complemented with the L. Mexicana glucose transporter 2. Activity is measured by DNA content using SYBR green in vitro

Chain of Solute carrier family 2, facilitated glucose transporter member 1 (Homo sapiens) (P11166 whole entry): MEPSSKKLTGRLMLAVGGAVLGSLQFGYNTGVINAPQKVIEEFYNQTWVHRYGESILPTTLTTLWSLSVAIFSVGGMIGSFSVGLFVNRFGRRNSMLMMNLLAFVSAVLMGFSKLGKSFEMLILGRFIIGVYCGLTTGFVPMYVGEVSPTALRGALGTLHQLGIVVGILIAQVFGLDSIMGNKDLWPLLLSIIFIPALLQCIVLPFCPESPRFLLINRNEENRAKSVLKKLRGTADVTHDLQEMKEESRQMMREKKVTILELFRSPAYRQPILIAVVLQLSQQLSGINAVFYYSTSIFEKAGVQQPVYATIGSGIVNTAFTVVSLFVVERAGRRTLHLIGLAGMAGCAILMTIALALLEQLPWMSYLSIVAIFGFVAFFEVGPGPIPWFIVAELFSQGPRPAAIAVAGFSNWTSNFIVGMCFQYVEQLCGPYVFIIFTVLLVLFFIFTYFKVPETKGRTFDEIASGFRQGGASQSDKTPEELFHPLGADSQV

SMILES	inhibition [1]	inhibition [2]	inhibition [3]
COc1ccc(CCNC(=O)c2ccc(-n3cc(NC(=O)c4cccnc4)cn3)cc2)cc1OC	3.78%	3.85%	3.79%
COc1ccc(NC(=O)/C=C/c2ccccc2Cl)cc1OCCN1CCN(c2ccncc2)CC1	1.29%	-0.96%	-1.49%
O=C(NC1CCCC1)c1ccc(N2CCC(NCc3cccc(C(F)(F)F)c3)CC2)cc1	-0.33%	-0.97%	0.59%
N=C(N)NN=Cc1c2ccccc2c(Cl)c2cc(Cl)ccc12	62.5%	26.4%	29.3%
Cc1nc(-c2nc(NCc3ccccn3)ncc2-c2ccsc2)sc1C	6.64%	5.22%	5.82%
Nc1c2ccccc2nc2ccc(Cl)cc12	14.6%	16.4%	9.04%
CC(C)[C@H](NC(=O)c1c(CN2CCC(N3CCCCC3)CC2)c(-c2ccccc2)nc2cc(O)ccc12)c1ccccc1	2.26%	1.22%	0.91%
Cc1cc(Nc2ccc(O)cc2)nc2cccc(O)c12	2.06%	0.79%	3.84%
CC(CNC1CCN(CCn2c(=O)ccc3ccc(F)cc32)CC1)c1ccccc1 (stereo unspecified)	-1.82%	-1.07%	-0.24%
CCN(c1ccccc1)S(=O)(=O)c1ccc(OC)c(NC(=O)c2cccc(C(F)(F)F)c2)c1	10.4%	7.45%	7.82%
COC(=O)C1(NC(=O)c2ccc(-n3nc(C)c(-c4ccccc4)c3N)cc2)CCCC1	2.04%	2.33%	2.55%
CCC(C)(C)C1CCc2nc(N)nc(N)c2C1 (stereo unspecified)	67%	71.9%	56.1%
CCCc1cn2c3c(cc(C(=O)N[C@@H](Cc4ccccc4)[C@H](O)CNC4CCCCC4)cc13)N(CC)S(=O)(=O)CC2	0.5%	0.94%	-0.79%
O=C(C1CCN(c2nnnn2-c2ccccc2)CC1)N1CCc2ccccc2C1	13%	15.6%	14.1%
Cc1cc(N[C@@H](Cc2ccccc2)C(=O)NCCc2ccccc2)nc(NCCc2cccs2)n1	3.32%	0.76%	1.55%
Brc1ccc(Nc2ccnc3cc(-c4nccs4)ccc23)cc1Oc1ccnc2cc(-c3nccs3)ccc12	1.77%	2.1%	-0.86%
CCc1cn2c3c(cc(C(=O)N[C@@H](Cc4cccc(F)c4)[C@H](O)CNC4CCCCC4)cc13)N(C)S(=O)(=O)CC2	-0.36%	-1.06%	-0.81%
COc1ccc2nc(C)cc(N/N=C/c3ccccc3[N+](=O)[O-])c2c1	2.3%	2.99%	-0.41%
CCN(CCCN1CCCCC1)c1cc(C)nc(Nc2ccc(C)cc2Br)n1	4.17%	4.38%	4.15%
O[C@@H](c1cc(C(F)(F)F)nc2c(C(F)(F)F)cccc12)[C@H]1CCCCN1	13.6% and 1.21%	8.31% and 0.88%	7.19% and 1.05%
CC=Cc1cc(Cc2c[nH]c(=N)[nH]c2=N)cc(CCC)c1OC	10.8%	8.99%	4.71%

SMILES	inhibition [1]	inhibition [2]	inhibition [3]
c1ccc(CN2CCC(NCc3ccc(-c4cccc(CNC5CCCC5)c4)cc3)CC2)cc1	15.8%	8.03%	0.89%
COc1cc(C)ccc1N1CCN(CCCCNC(=O)c2ccc(NC(=O)c3ccc(Cl)cc3)cc2)CC1	6.85%	6.83%	6.92%
CCOc1c(CNCCCNc2cc(=O)c3ccccc3[nH]2)cc(I)cc1C(C)(C)C	-0.21%	1.18%	0.27%
Cc1ccc2c(=O)c3cc(C)ccc3[nH]c2c1	3.4%	0.93%	0.54%
COc1ccc2c(NN=Cc3ccc(Cl)cc3)ccnc2c1	3.12%	2.42%	4.63%
CN(C)c1ccc(CN2CCC(NC(=O)c3ccc(-c4cccc(C(F)(F)F)c4)s3)CC2)cc1	1.92%	-0.72%	5.11%
O=C(NCC1CCC(C(=O)NCc2cccc3ccccc23)CC1)c1ccc(O)c(-c2ccc(Cl)c(Cl)c2)c1 (stereo unspecified)	5.23%	3.37%	4.73%
C[C@@H](N)C#Cc1cc2c(Nc3ccc(OCc4cccc(F)c4)c(Cl)c3)ncnc2s1	2.5%	4.76%	2.27%
COc1cccc(NC(=O)Nc2ccc(Nc3nc(C)cc(N(C)C)n3)cc2)c1	2.46%	1.22%	-4.92%
Cc1ccc2c(OCCN3CCC(Cc4cc5c(cc4F)OCC(=O)N5)CC3)cc(F)cc2n1	5.35%	4.63%	3.85%
C[C@H](Cc1ccc(OCCCCCCOc2ccc(C[C@@H](C)NC(=O)[C@H](O)c3cccc(Cl)c3)cc2)cc1)NC[C@H](O)c1cccc(Cl)c1	7.21%	5.41%	4.7%
Cc1ccc2nc(N(CCCn3ccnc3)C(=O)C=Cc3cccs3)sc2c1	0.75%	1.84%	-2.73%
N#Cc1ccc(-c2nc3c(N4CCCC4)cccc3n2CCNCc2ccccc2)cc1	12.3%	11%	11.8%
O=C(/C=C/c1ccc(Cl)c(Cl)c1)N1CCC(CCN2CCC(c3c[nH]c4cnccc34)CC2)CC1	16%	11.9%	5.81%
Cc1ccccc1C1CCN(C2CCC(NC(=O)/C=C/c3ccccc3C(F)(F)F)CC2)CC1 (stereo unspecified)	3.47%	-0.14%	4.39%
Oc1ccc(CCNc2nc(N/N=C/C=C/c3ccc(Cl)cc3)nc(N3CCNCC3)n2)cc1	0.83%	1.74%	0.91%
O=c1cc(NCCCNC2CCOc3c(Cl)cc(Cl)cc32)[nH]c2ccccc12 (stereo unspecified)	1.09%	2.42%	1.28%
CC(C)(C)OC(=O)n1cc(C2CCN(CCCC34CCCc5cccc(c53)NC4=O)CC2)c2ccncc21 (stereo unspecified)	-0.89%	-0.01%	9.45%
CC(C)COc1ccc(Cl)cc1Nc1nc(-c2nc3ccccc3[nH]2)cs1	2.76%	1.35%	1.01%
OCCN1CCN(C(=S)Nc2ccccc2)CC1	4.19%	3.14%	3.02%
COc1ccc2nccc([C@@H](O)CN3CCC(NCc4cc5cccc6c5n(c4=O)CCC6)CC3)c2c1	2.12%	2.16%	2.27%

SMILES	inhibition [1]	inhibition [2]	inhibition [3]
Oc1ccc2[nH]c(-c3cccs3)nc2c1CN1CCC(N2CCCC2)CC1	3.78%	6.78%	5.89%
CS(=O)(=O)c1cccc(-c2cnc(N)c3cc(-c4cccc(F)c4)ccc23)c1	1.57%	1.63%	0.94%
Oc1c(Cl)cc(-c2ccccc2)cc1CNC1CCCCC1	2.63%	1.84%	0.52%
CCCCCCCc1c2c(C)c(C(=O)OCC)nc-2cc2n1CC(C)=C2C	3.56%	2.2%	3.09%
COc1ccc(Nc2ncc(C#N)c(Nc3ccccc3C(N)=O)n2)cc1N1CCN(C)CC1	15.8%	18.1%	9.63%
Cc1cc(Nc2ccc(OCc3ccccc3Cl)cc2)c2cc(Cl)ccc2n1	19.8%	16.4%	7.55%
CC(=O)c1ccc2c(c1)C(NC(=O)c1cccc(Cl)c1Cl)C(CO)C(C)(C)O2 (stereo unspecified)	1.76%	3.84%	-1.69%
Nc1nc(O)c2cc(CN(C=O)c3ccc(C(=O)N[C@@H](CCC(=O)O)C(=O)O)cc3)ccc2n1	6.36%	4.17%	2.98%
O=C(Nc1cc(C(F)(F)F)cc(C(F)(F)F)c1)c1cc(C(F)(F)F)cc(C(F)(F)F)c1	0.3%	-0.43%	1.06%
Cc1cc(-c2ccc3c(c2)CCN(CCC2CCC(NC(=O)/C=C/c4ccccc4F)CC2)CC3)on1 (stereo unspecified)	11%	6.81%	12.2%
CO/C(=C\C=C\c1cc2cc(Cl)c(Cl)cc2[nH]1)C(=O)NCCCN1CCN(c2cccc(OCC(=O)Nc3ccccc3)c2)CC1	8.53%	8.92%	5.76%
CCn1cc2c3c(cc(C(=O)N[C@@H](Cc4ccccc4)[C@H](O)CNC4CCOCC4)cc31)N(C)S(=O)(=O)CC2	0.41%	0.29%	4.85%
Cc1ccc(O)cc1Nc1ccnc2cc(-c3ccc(CN4CCCCC4)o3)ccc12	14.4%	12.2%	13.8%
Cc1cc(NC(=O)c2cccs2)ccc1OC1CCN(Cc2ccc(F)cc2)CC1	1.65%	2.76%	5.08%
CC(=O)c1cccc(NC(=O)C2c3ccccc3C(=O)N(CC(C)C)C2c2cccs2)c1 (stereo unspecified)	-0.21%	0.13%	0.19%
CCOC(=O)c1ccc(NC(=O)Nc2cccc(-c3ccc(-c4nc5ccccc5[nH]4)cc3)c2)cc1	5.47%	1.48%	3.89%
COc1ccc(-c2cccc(NC(=O)c3cccc(Cl)c3)c2)cc1CN1CCC(O)CC1	8.59%	6.33%	5.34%
Cc1cccc2nc(-c3cccc(-c4ccc(CNCc5cnn(-c6ccccc6)n5)cc4)c3)[nH]c12	0.18%	2.02%	0.22%
CN(Cc1ccc(C#N)cc1)C1CCN(c2cc(NC(=O)c3ccc(F)cc3)ccn2)CC1	1.28%	2.79%	-1.93%
CN1CCN(Cc2cc(NC(=O)c3ccc(-c4ccc(Cl)cc4Cl)cc3)ccc2-c2ccccc2)CC1	6.54%	2.47%	-0.1%
